Compound activity as filed in PubChem BioAssay.
IDE exosite FP: displaces the probe from the exo-site of human IDE | z-score at 20 µM | P14735 | AID 1259349 | purified IDE, FL-6b probe fluorescence polarization; active compounds read low | 6.3% of 17,000 active;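 active = z-score of -3 or lower, meaning strong loss of probe binding signal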;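 also: His-tagged human IDE residues 42-1019 made in E. coli with 30 nM FL-6b probe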
Of the large screens only hits and unclear results are named; the others gave an inactive call. Many of the other results were omitted from the sample, so hits are more common in it than they were.

C/C=C/c1ccc([C@H]2[C@@H](CO)N(CCC)[C@H]2CNC(=O)CN2CCOCC2)cc1	none
N#C[C@H]1[C@H](c2ccccc2)[C@H](CO)N1C(=O)CCN1CCCCC1	none
CS(=O)(=O)N1CC(=O)N2[C@H](CO)[C@H](c3ccc(C#Cc4cccc(F)c4)cc3)[C@@H]2C1	IDE exosite FP -9
O=C(C[C@H]1CC[C@@H]2[C@H](COC[C@@H](O)CN2C(=O)c2cnccn2)O1)NCc1ccc(Cl)cc1	none
Cc1cccc(-c2ccc([C@@H]3[C@@H](CO)N4CCCCN(S(=O)(=O)c5cn(C)cn5)C[C@H]34)cc2)c1	none
Cc1ccccc1S(=O)(=O)N1CCCCN2[C@H](CO)[C@@H](c3ccc(-c4cccnc4)cc3)[C@@H]2C1	IDE exosite FP -11.6
CCC(=O)N1CCCCN2[C@H](C1)[C@@H](c1ccc(C#Cc3cccnc3)cc1)[C@@H]2CO	none
N#C[C@H]1[C@H](c2ccccc2)[C@H](CO)N1C(=O)c1cc(Cl)cc(Cl)c1	none
Cc1ccc(NC(=O)Nc2ccc3c(c2)C(=O)N(C)[C@H]2CC[C@H](CC(=O)NCC(F)(F)F)O[C@H]2CO3)cc1	none
COc1ccccc1-c1ccc([C@@H]2[C@H](C#N)N[C@@H]2CO)cc1	IDE exosite FP -9.3
CO[C@H]1CN(C)C(=O)c2cc(NC(=O)c3ccc(Oc4ccccc4)cc3)ccc2OC[C@@H](C)NC[C@@H]1C	IDE exosite FP -13
CC=Cc1ccc2n(c1=O)C[C@@H]1[C@@H](CO)[C@H](C(=O)N[C@@H](C)c3ccccc3)[C@H]2N1Cc1cncnc1 (mixture of isomers)	none
CCCNC(=O)N1[C@H](CO)[C@H](c2ccc(C3=CCCC3)cc2)[C@@H]1CN(C)C(C)=O	none
CC(C)NC(=O)NC[C@@H]1[C@H](c2ccccc2)[C@H](CO)N1C(=O)c1ccccc1	none
Cn1cnc(S(=O)(=O)N2CCCCN3[C@H](C2)[C@H](c2ccc(-c4cccc(F)c4)cc2)[C@@H]3CO)c1	none
COc1cccc(CN2C[C@@H]3N[C@H](C2)C3c2ccc(-c3ccncc3)cc2)c1 (some centres not stated)	none
CCCC#Cc1ccc([C@H]2[C@H]3CN(Cc4ccncc4)CCCCN3[C@H]2CO)cc1	none
CCNC[C@H]1[C@H](c2ccc(C3=CCCCC3)cc2)[C@@H](CO)N1C(=O)NC(C)C	none
C/C=C/c1ccc([C@H]2[C@@H](CO)N(Cc3cccnc3)C23CN(C(=O)CC)C3)cc1	none
COCC(=O)N1[C@H](C#N)[C@H](c2ccc(-c3cccnc3)cc2)[C@@H]1CO	none
CC(=O)N1CC(=O)N2[C@H](CO)[C@H](c3ccc(C#Cc4cccnc4)cc3)[C@H]2C1	none
Cc1cccc(S(=O)(=O)N2[C@@H]3Cn4c(cccc4=O)[C@H]2[C@@H](C(=O)N(C)C)[C@@H]3CO)c1	none
COc1cccc(-c2ccc([C@H]3[C@H]4CN(S(=O)(=O)c5cccs5)CCCCN4[C@H]3CO)cc2)c1	none
CO[C@H]1CC[C@H]2CCN(C)C(=O)[C@@H](C)CN(C)C(=O)c3cc(C#N)ccc3OC[C@H]1O2	none
COc1ccc2c3c([nH]c2c1)[C@H](CO)N(C(C)=O)CC31CCN(C(=O)Nc2ccc(F)cc2F)CC1	none
CC(C)NC(=O)N1[C@H](C#N)[C@H](c2ccc(C#CC3CCCC3)cc2)[C@H]1CO	none
CO[C@@H](CN(C)Cc1ccc2c(c1)OCO2)[C@@H](C)CN(C(=O)c1ccccc1)[C@@H](C)CO	none
CC(=O)NC[C@H]1[C@@H](c2ccc(-c3cccnc3)cc2)[C@@H](CO)N1C(=O)C1CC1	none
O=C(c1ccc2c(c1)OCO2)N1CC(=O)N2[C@@H](CO)[C@@H](c3ccc(C#Cc4ccccc4)cc3)[C@@H]2C1	IDE exosite FP -5.2
O=C(C1CC1)N1CC(=O)N2[C@@H](CO)[C@@H](c3ccc(C#Cc4cccc(F)c4)cc3)[C@@H]2C1	IDE exosite FP -4.7
OC[C@@H]1[C@H](c2ccc(C#Cc3ccccc3)cc2)[C@@H]2CN(CC3CCOCC3)CCCCN12	IDE exosite FP -3.9
Cc1cccc(-c2ccc([C@@H]3[C@H]4CN(C(=O)NC5CCCCC5)CC(=O)N4[C@H]3CO)cc2)c1	IDE exosite FP -15.8
Cn1cnc(S(=O)(=O)N2C[C@@H](O)COC[C@@H]3O[C@@H](CC(=O)NCc4cccc(F)c4)CC[C@H]32)c1	none
CCS(=O)(=O)N1CC(=O)N2[C@@H](CO)[C@H](c3ccc(C#CC4CC4)cc3)[C@@H]2C1	none
O=C(Nc1cc(F)ccc1F)N1CC(=O)N2[C@H](CO)[C@@H](c3ccc(C#CC4CCCCC4)cc3)[C@@H]2C1	none
CCC(=O)N1[C@@H](CO)[C@H](c2ccccc2)C12CN(C(=O)c1ccc3c(c1)OCO3)C2	none
O=C(NC1CCCC1)N1CCCCN2[C@H](CO)[C@@H](c3ccc(-c4ccncc4)cc3)[C@H]2C1	none
O=C(NC1CCCC1)N1CCCCN2[C@H](C1)[C@H](c1ccc(-c3cncnc3)cc1)[C@@H]2CO	none
